# Tests used:
# Experiment in all cases: PBM binding z-score (relative to random genomic background probes); higher = stronger binding; sequences stand for … in GC…GCGATTGACAGCGTAGAATGAAGG
# [1] = tested on: FXR:RXRa (NR concentration 270 nM, RXRa partner concentration 90 nM)
# In short: (§1)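 Custom Agilent 4×180K protein-binding microarrays carried double-stranded probes, each with a 34-nt variable region. These regions held direct-repeat seeds, single-nucleotide variants, half-site ablations and random human genomic background sequences. Ligand-free nuclear receptor dimers were incubated on the arrays for 1 h, antibodies against each partner (one per run) detected binding, and scanned fluorescence was regression-normalized. Binding z-scores take the random background probes as reference.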
# [2] = tested on: LXRa:RXRa (NR concentration 270 nM, RXRa partner concentration 90 nM)
# In short: as §1
# [3] = tested on: LXRa homodimer (NR concentration 270 nM)
# In short: as §1
# [4] = tested on: LXRb:RXRa (NR concentration 270 nM, RXRa partner concentration 90 nM)
# In short: as §1
# [5] = tested on: LXRb homodimer (NR concentration 270 nM)
# In short: as §1
# [6] = tested on: PPARa:RXRa (NR concentration 270 nM, RXRa partner concentration 90 nM)
# In short: as §1
# [7] = tested on: PPARg:RXRa (NR concentration 180 nM, RXRa partner concentration 90 nM)
# In short: as §1
# [8] = tested on: PPARg:RXRa 270nM:90nM, anti-RXR (NR concentration 270 nM, RXRa partner concentration 90 nM)
# In short: as §1
# [9] = tested on: PPARg:RXRa 30nM:10nM, anti-RXR (NR concentration 30 nM, RXRa partner concentration 10 nM)
# In short: as §1
# [10] = tested on: PPARg:RXRa 90nM:30nM, anti-RXR (NR concentration 90 nM, RXRa partner concentration 30 nM)
# In short: as §1
# [11] = tested on: PPARg:RXRa DBDmut IVT, anti-RXR (DBD mutation: RXRa K156A/R161A, NR concentration 270 nM, RXRa partner concentration 90 nM)
# In short: as §1
# [12] = tested on: PPARg:RXRa IVT, anti-PPARg (NR concentration 270 nM, RXRa partner concentration 90 nM)
# In short: as §1
# [13] = tested on: PPARg DBDmut:RXRa IVT, anti-PPARg (DBD mutation: PPARg1 K132A/R137A, NR concentration 270 nM, RXRa partner concentration 90 nM)
# In short: as §1
# [14] = tested on: PPARg DBDmut IVT, anti-PPARg (DBD mutation: PPARg1 K132A/R137A, NR concentration 270 nM)
# In short: as §1
# [15] = tested on: PPARg homodimer (NR concentration 180 nM)
# In short: as §1
# [16] = tested on: PXR:RXRa (NR concentration 270 nM, RXRa partner concentration 90 nM)
# In short: as §1
# [17] = tested on: PXR homodimer (NR concentration 270 nM)
# In short: as §1
# [18] = tested on: RARa:RXR (NR concentration 270 nM, RXRa partner concentration 90 nM)
# In short: as §1
# [19] = tested on: RARa homodimer (NR concentration 270 nM)
# In short: as §1
Sequence,PBM binding z-score [1],PBM binding z-score [2],PBM binding z-score [3],PBM binding z-score [4],PBM binding z-score [5],PBM binding z-score [6],PBM binding z-score [7],PBM binding z-score [8],PBM binding z-score [9],PBM binding z-score [10],PBM binding z-score [11],PBM binding z-score [12],PBM binding z-score [13],PBM binding z-score [14],PBM binding z-score [15],PBM binding z-score [16],PBM binding z-score [17],PBM binding z-score [18],PBM binding z-score [19]
TTTCCAAGGTGAAAGGTCGTTGATGCACGCCTTG,3.56,3.59,0.323,2.79,0.0398,5.37,7.96,7.33,6.06,7.82,2.51,4.72,0.923,0.85,1.64,4.23,0.161,5.56,-0.0268
CGAACTAGGTCAGAACAGGACAGTTAAGGATGAT,1.32,0.929,-0.00999,0.73,-0.36,3.07,5.13,4.49,2.04,3.46,7,7.32,3.55,1.83,1.49,1.15,0.458,1.41,0.874
CGAACTAAGTCATTGACAGGACAGTGAATAGTAA,-0.324,-0.239,-0.0692,-0.347,-0.466,-0.0981,0.241,0.0844,-0.211,-0.239,0.976,0.473,-0.569,0.367,-0.739,-0.093,-0.313,0.0796,0.472
CCTCGGAGGACAGAAGGTCAGATCTGTCCGCTTT,1.34,1.57,0.283,1.25,-0.347,1.62,0.155,0.812,-0.772,0.0725,0.207,-0.0702,-0.934,-1.55,1.35,1.65,-0.42,1.98,0.321
AATACAGGGACATCGTAGGCCAGAGTACGCACAG,-0.0851,-0.29,0.107,-0.465,0.118,-0.329,1.07,-0.124,0.0369,0.0571,-0.376,0.372,0.226,0.0255,-0.207,-0.16,0.0295,-0.225,0.123
CGTCAAAGCTCAACTAAGGTAACGTAAAGCACGC,0.16,-0.241,-0.0906,-0.093,-0.32,-0.0617,0.335,-0.241,-0.2,-0.494,0.431,-0.398,-1.05,-0.108,0.191,-0.124,-0.0533,0.83,-0.0738
TCTGCTAGGTCAGTTGGGCAGCTAACGAGCTGCC,0.934,0.385,-0.629,0.223,0.28,1.12,0.0296,1.52,0.946,1.17,2.07,2.7,-0.163,-0.28,0.0544,-0.242,-1.29,0.253,-1.12
ATCGAATGGTCGAAGGTGAGTATACCCACCCGAA,-0.229,-0.228,-0.451,-0.362,-0.158,0.153,1.07,1.34,0.48,1.31,-0.883,0.182,0.483,0.223,0.138,-0.0379,-0.408,0.334,0.141
CCTACTGGGCCAAGGTCATTGCTCAGTCAAAGCA,3.09,3.01,0.828,2.83,-0.46,3.63,3.88,4.33,1.07,3.55,3.53,4.65,0.15,-1.36,1.17,3.36,0.887,3.01,-0.436
CGTCGGAGGACAACAGGAGGTCAGAGCTGCCAGA,1.46,2.29,2.3,1.48,-0.649,1.98,0.434,0.482,-0.532,0.226,0.202,0.616,-1.5,-1.4,2.42,2.5,0.93,2.58,0.114
GCTGCTAGGTCAGGATGGTCAGCTAACGGGTACG,0.825,0.646,-0.251,0.268,-0.621,1.6,0.968,1.04,-0.242,0.479,2.74,3.02,-0.328,-0.66,0.599,0.108,-0.722,0.555,-0.167
CCTCGGAGGACACCAGGAGGTCAGAGCTGCCAGA,1.2,1.69,0.739,1.12,-0.792,2.14,0.153,0.169,-0.691,-0.278,-0.249,0.459,-1.54,-1.67,1.78,2.17,-0.014,2.56,0.922
CTCGAAAGGTCAGTTGAGGTGAGTATACGGATAA,6.96,5.84,1.79,4.51,2.26,5.5,4.89,5.13,1.86,4.15,2.81,3.53,0.544,1.62,5.81,5.79,0.639,5.08,3.41
CATACCGGGTCAGCTAGGCCAGAGTAGGGACGGC,2.5,1.78,-0.499,1.04,-0.0141,3.1,2.07,1.87,0.181,0.975,1.21,2.82,0.167,0.0787,0.359,1.05,-0.232,1.76,-0.125
GCTGCTAGGTCAGGTTGGTCGGCTAACGGGTACG,1.01,0.53,-0.245,0.0524,-0.665,1.04,0.113,0.773,-0.581,0.235,2.56,1.97,-0.279,-0.788,0.576,-0.127,-0.593,0.317,-0.865
CGTCAAAGTTCAACTAAGTTAACGTAAAGCACGC,7.25,5.95,4.61,4.33,2.56,4.99,5.09,5.05,2.33,4,0.764,1.89,1.94,1.78,2.97,6.14,5.97,4.09,2.57
TTACCAAGGTGAAAGGTCGTTGAGGCACGCCTTG,3.79,3.61,0.199,2.74,-0.545,5.53,9.39,8.28,7.31,9.21,2.94,5.16,0.87,2.27,2.82,3.98,0.614,6.03,0.265
CGTCAAAGTTCAACTAAGGTAACGTATAGCACGC,7.12,6.07,4.63,4.52,2.2,5.23,5.1,5.56,2.29,4.48,0.646,2.49,2.35,1.51,3.82,5.78,5.22,4.65,2.34
ATATGTAGCTTAAGGGTCATTCAGGTTGGTTCGC,3.83,3.86,1.83,3.79,0.863,4.2,3.93,5.35,3.44,5.39,0.343,2.21,1.55,0.663,2.61,4.83,1.67,4.2,0.894
GCTGCTAGGTCAGGTTGGTCTGCTAACGGGTACG,1.17,0.795,-0.237,0.627,-0.557,1.4,0.225,0.854,-0.545,0.295,3.08,2.35,-0.411,-0.998,0.673,0.505,-0.437,0.971,0.182
TAGCCTAGGCCATGGGCCAGTATACCACGCGAAC,-0.747,-0.914,-0.864,-1.07,-1.23,-0.56,0.326,-0.0896,-0.9,-0.67,-0.977,-0.175,-0.116,-1.11,-1.27,-0.806,-1.11,-0.86,-1.48
CGTCAAAGTTCTAGGTAACGTAACAGAAAGCAGC,-0.164,-0.199,0.179,0.0595,-0.169,0.259,0.641,0.228,-0.178,0.017,1.41,1.83,0.454,0.457,0.283,-0.00995,-0.093,0.103,0.866
ATATGAAGGTTATCGGGTCATTCAGTTTGCGCAT,4.04,3.38,1.74,3.02,0.891,4.1,4.21,4.21,1.52,3.11,3.47,4.42,1.16,1.48,2.47,3.93,8.15,4.44,0.435
CGTCCAAGGTCAATGCAAGGTCAGTGAAAGCATT,7.23,5.69,4.1,5.16,1.06,5.79,4.73,5.14,2.05,3.82,3.53,4.28,0.246,0.606,5.89,6.14,2.19,6.91,2.02
CAACCTAGGTCACGAAAGGTCAAAGTCGAATGAC,7.63,8.28,8.29,7.81,2.82,6.92,7.93,7.32,4.53,6.39,5.05,6.58,1.6,1.91,4.46,7.28,2.49,6.93,1.71
ACTAGTTGGTAAGCTGAGGTCACACACAATTCGG,2.58,3.17,2.68,3.35,0.606,3.57,1.54,1.96,0.653,1.13,0.595,1.93,1,0.246,2.25,4.72,1.85,4.42,1.2
CATACAGGGTCCGCTAGGCCAGAGTAGGGACGGC,-0.192,-0.435,-0.418,-0.869,-0.218,-1.11,0.155,-0.418,-0.876,-0.844,-1.42,-0.128,0.386,-0.456,-0.436,-0.819,-0.353,-0.535,-0.0023
AGTCAAAGGTCAGGACGAGGTAACGTAAAGCACG,7.52,5.96,0.926,4.9,1.48,6.17,8.88,7.95,4.99,7.2,3.25,5.65,0.687,0.49,4.08,4.9,0.639,5.78,2.25
CCTACTGGGCCAAAGGTCCTTGATTCCAATGCTC,-0.0555,-0.225,-0.404,0.0817,-0.832,3.84,8.78,8.68,8.07,8.91,5.03,5.07,-0.487,-1.06,0.826,-0.225,-0.792,0.089,-0.831
CAAACTAGGTCACGAAAGGTCAACGTCGAATGAC,7.41,7.98,7.42,7.06,2.11,6.81,10.6,8.8,7.57,9.28,8.6,9.17,3.99,4.43,6.55,7.35,2.65,7.97,4.53

# From the supplement of paper PMC6555819
